# Reference: the supplement of paper PMC10681739
# Biological target: T1, ETS1 (UniProt P14921)
# T1 sequence: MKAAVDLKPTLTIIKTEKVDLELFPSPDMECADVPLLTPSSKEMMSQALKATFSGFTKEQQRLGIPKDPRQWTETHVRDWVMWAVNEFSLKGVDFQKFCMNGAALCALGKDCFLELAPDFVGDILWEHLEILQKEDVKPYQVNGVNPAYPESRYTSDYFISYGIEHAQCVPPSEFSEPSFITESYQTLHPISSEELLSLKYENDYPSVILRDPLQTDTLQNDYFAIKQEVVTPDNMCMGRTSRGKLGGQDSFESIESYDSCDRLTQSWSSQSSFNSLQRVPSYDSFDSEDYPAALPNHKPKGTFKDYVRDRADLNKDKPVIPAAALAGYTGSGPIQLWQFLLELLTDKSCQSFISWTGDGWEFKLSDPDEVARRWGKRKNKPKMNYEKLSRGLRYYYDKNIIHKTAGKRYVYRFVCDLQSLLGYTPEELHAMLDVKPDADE
# Experiment: ETS1 binding intensity (PBM fluorescence) in presence of RUNX1, normalised to ETS1-only experiment (arbitrary fluorescence units); higher = stronger binding
# Details: ETS1 concentration 1 nM; RUNX1 concentration 25 nM
row,Sequence,ETS1 binding intensity
1,CCCTCATCTTCCTGCTTCAGGCAGCTGTGGTTTACC,1550
2,ACATTTCCTTTTGGTATTTAAAGTAACCACACAGAA,668
3,GGGCCCTTCCTGTGGCGCCTGCCGAGCTGTGGTTGG,496
4,GTTTCTCTGGCCAGGAAATTGAGGTTTCTGTTAGTC,3260
5,TGGCGCTTCCTGTCGCTACCGCTGCGGCCCAGGGCC,763
6,TGAAGTTGGTGTTTTCCGGGGGCGGTTTTTCCATTG,451
7,CAGACCAGCCCAGGAAACAAGGAACCACAAAGCCAC,2260
8,CAGAGGACAGGATGCCAACCCCAAAACCGCAGCGAC,6200
9,TTAAACACGGAAGTGCATCGGTTGTTGTGGTTATTC,4360
10,CCTCTTGCTGCCTCTTCCTGTGGTCTTTTCTCTGTC,951
11,GAGGTGCCGGAAGCCAGTAGGTGGTTTTGGGTGCTA,2120
12,TCCTCCCACGGGAAGTGCCGTAGGACCGCAGCCCGA,1170
13,TCCAGCGGAAGGGGGCATCTTTGCGGCAGAGGCAGC,431
14,ACCCAGGAGGCGGAAGTTGTGGTGAGCCGAGATCGC,11600
15,CTGAAACAGGAAACAGACAAAGCCACAAGGTTCGCA,5750
16,CAGGGCACCTCCTACTTCCCCCCGCAGATAACTACC,1010
17,TGGCTGTGTCCCGGAAGTGGTCATAAGCTGGGTCCC,9830
18,CCCAGGGCAGGAAGGGCCAAACCGCTACTGCCACTG,2080
19,TGCCACCTGCTTCCTGCCTGTGTAGCCACAAGGGAC,960
20,TGGGTACTTCCTGTGACAAATCGAGTTGACCACATG,2230

row,Sequence,ETS1 binding intensity
1,GTCACCATTTCCGGGCCTCCGCGGTGTCCCCACCCC,2870
2,TTTGATTTCCTGTCTCCATGTTGTGGTCAAGATTGC,2990
3,GAGTTCCGCCTCGCCGTTTGTCCCTTGCGGTACCCG,620
4,CCCCTGCCCCTTCCTGGAAGGCTGCGGTGTAACACC,704
5,GCGCCCGGAAGGAAGGCTGGGGTAGGTTGTGGTTTC,2740
6,CTGTCTGCTTCCCGTGGCCAGCCCTGACCGCGGCCC,621
7,TTGGTGACCTCTTCCTGTCCGCTGTGGTGTTGTTAC,1240
8,TTCACAACACAGGATGTGCGGTATTATACGGCAAAG,11200
9,TAAGTGCAGGAAACGGCTGTGTGGGTGTCAGTGATT,1310
10,CAGAAACATCCCTCCTGCCGCCGCTTTGTGGTACCA,526
11,TTCTGTAGCTTAGGATGTGGGTTTCTTTGTTTCTGA,1020
12,TGGTTCCACCGACCGGAAGGGCCACAAGGATCCCCG,5560
13,ACACCCCAGGCAGGATGTGGTAGGGGTTGCCCCAGA,5030
14,GACGGGAGCACCGGAAGCGGTCTTTCCCCGAGCGGA,12500
15,GTTGAGTAGTGACAGGAAGTGACCGCAAGGGGGCGC,44800
16,CCGGGAAGGCGGAAGCAGCAGAGACGCCGCAAGGCC,1560
17,CGAAGCCAGGAAATAAGGATAAACCACAGAAAGAAA,3180
18,AGCGCTTCCTGGCTCCGGCCCCGCCCCTGCGGTCGG,1110
19,TGTAAGTCACTTCCTGTCGTGGTCAGGTCTCCTCTC,7730
20,ATGGTGTAGAGAGGATGTGGGCTTTAAGGTCAGAGA,1690
